Laboratory results published in PubChem BioAssay (NCATS).
Records with an inconclusive call do not appear. The source made the active and inactive calls. The call rests on the fitted dose curve; in most records, active means well fitted cell-killing curve with a large enough effect; inconclusive means small, poorly fitted or top-dose-only effect, or effect the other way; inactive means flat fitted curve, though single readings scatter.

Columns and labels:
Assay in all cases: Primary qHTS to identify gynecologic anti-cancer compounds using libraries of approved drugs and bioactive compounds (AID 1345084); further: nearly all actives have a fitted effect of over 55% in size
Conditions in all cases: Gynecologic cancer cell panel viability, ATPlite luminescence, 48 h; series mostly up to 57.5 µM
PA-1 = tested on: PA-1
How it was run: (§1)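 Cells, 1,000 per well, were allowed to settle for 16 h at 37 C before compound addition. Five concentrations were tested for 48 h, and viability was read by ATPlite luminescence after 15 min at room temperature.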

SKOV3 = tested on: SKOV3
How it was run: as §1

Tov-21-G = tested on: Tov-21-G
How it was run: as §1

Tov112D = tested on: Tov112D
How it was run: as §1
On the % scale 0 is the no-effect control and ±100 the full control effect.

COc1cc(CC2COC(c3ccc(OC4OC(CO)C(O)C(O)C4O)c(OC)c3)C2CO)ccc1O (stereo unspecified)
inactive: Potency (PA-1) | Potency (SKOV3) | Potency (Tov-21-G) | Potency (Tov112D)

CC1CC(=O)[C@]2(O)C(C(=O)OCCc3ccc(O)cc3)=CO[C@@H](O[C@@H]3O[C@H](CO)[C@@H](O)[C@H](O)[C@H]3O)[C@H]12 (stereo partly specified)
inactive: Potency (PA-1) | Potency (SKOV3) | Potency (Tov-21-G) | Potency (Tov112D)

CC1(C)CC[C@]2(C(=O)O[C@@H]3O[C@H](CO)[C@@H](O)[C@H](O)[C@H]3O)[C@H](O)C[C@]3(C)C(=CCC4[C@@]5(C)CC[C@H](O[C@@H]6OC[C@@H](O)[C@H](O)[C@H]6O)[C@@](C)(C(=O)O)C5CC[C@]43C)[C@@H]2C1 (stereo partly specified)
inactive: Potency (PA-1) | Potency (SKOV3) | Potency (Tov-21-G) | Potency (Tov112D)

N#CN1CCC[C@@H](n2nc(-c3ccc(Oc4ccc(F)cc4F)cc3)c(C(N)=O)c2N)C1
inactive: Potency (PA-1) | Potency (SKOV3) | Potency (Tov-21-G) | Potency (Tov112D)

COc1c2cc(c(O)c1OC)CCCCC(O)CCc1ccc(O)c-2c1 (stereo unspecified)
inactive: Potency (PA-1) | Potency (SKOV3) | Potency (Tov-21-G) | Potency (Tov112D)

O=C(NC1Cc2ccccc2N(C[C@@H](O)CO)C1=O)c1cc2cc(Cl)sc2[nH]1 (stereo partly specified)
inactive: Potency (PA-1) | Potency (SKOV3) | Potency (Tov-21-G) | Potency (Tov112D)

CC(=O)/C=C/[C@H]1[C@](C)(O)[C@@H](O)[C@H](O)C2C(C)(C)CCC[C@@]21C (stereo partly specified)
inactive: Potency (PA-1) | Potency (SKOV3) | Potency (Tov-21-G) | Potency (Tov112D)

COC(=O)C(Cc1ccccc1)NC(=O)c1ccccc1 (stereo unspecified)
inactive: Potency (PA-1) | Potency (SKOV3) | Potency (Tov-21-G) | Potency (Tov112D)

CO[C@H]1c2cc(C(C)C)c(O)c(O)c2[C@@]23CCCC(C)(C)C2[C@@H]1OC3=O (stereo partly specified)
inactive: Potency (PA-1) | Potency (SKOV3) | Potency (Tov-21-G) | Potency (Tov112D)

C[C@@H]1O[C@@H](O[C@@H]2[C@@H](O)[C@H](O[C@H]3[C@H](O[C@H]4CC[C@@]5(C)C(CC[C@]6(C)C5CC=C5[C@@H]7CC(C)(C)CC[C@]7(C(=O)O[C@@H]7O[C@H](CO)[C@@H](O)[C@H](O)[C@H]7O)CC[C@]56C)C4(C)C)O[C@H](C(=O)O)[C@@H](O)[C@@H]3O)OC[C@H]2O)[C@H](O)[C@H](O)[C@H]1O (stereo partly specified)
inactive: activity change, negative = cytotoxicity (PA-1) 4.95% [at 11.6 µM] | activity change, negative = cytotoxicity (SKOV3) 20.4% [at 11.6 µM] | activity change, negative = cytotoxicity (Tov-21-G) 1.4% [at 11.6 µM] | activity change, negative = cytotoxicity (Tov112D) 6.86% [at 11.6 µM]

CC(=O)O[C@@]1(C)[C@@H]2CC(=C(C)C)C(=O)C[C@@]2(C)CC[C@H]1OC(=O)C1(C)OC1C (stereo partly specified)
inactive: Potency (PA-1) | Potency (SKOV3) | Potency (Tov-21-G) | Potency (Tov112D)

O=C(O)Cc1cn([C@@H]2O[C@H](CO)[C@@H](O)[C@H](O)[C@H]2O[C@@H]2O[C@H](CO)[C@@H](O)[C@H](O)[C@H]2O)c2ccccc12
inactive: Potency (PA-1) | Potency (SKOV3) | Potency (Tov-21-G) | Potency (Tov112D)

COc1cccc2c1c(O)c(C(=O)N(C)c1ccc(C(F)(F)F)cc1)c(=O)n2C
inactive: Potency (PA-1) | Potency (SKOV3) | Potency (Tov-21-G) | Potency (Tov112D)

COc1cc(CO)ccc1O[C@@H]1O[C@H](CO)[C@@H](O)[C@H](O)[C@H]1O
inactive: Potency (PA-1) | Potency (SKOV3) | Potency (Tov-21-G) | Potency (Tov112D)

CC1(C)CC[C@]2(C(=O)O[C@@H]3O[C@H](CO)[C@@H](O)[C@H](O)[C@H]3O)CC[C@]3(C)C(=CCC4[C@@]5(C)C[C@H](O)[C@H](O[C@@H]6OC[C@@H](O)[C@H](O)[C@H]6O)[C@@](C)(CO)C5CC[C@]43C)C2C1 (stereo partly specified)
inactive: activity change, negative = cytotoxicity (PA-1) 8.05% [at 11.6 µM] | activity change, negative = cytotoxicity (SKOV3) 21.5% [at 11.6 µM] | activity change, negative = cytotoxicity (Tov-21-G) -9.27% [at 11.6 µM] | activity change, negative = cytotoxicity (Tov112D) 3.56% [at 11.6 µM]

CC1C2=CC(=O)OC2(O)CC2C1C(O)CC1C(C)(CO)CCCC21C (stereo unspecified)
inactive: Potency (PA-1) | Potency (SKOV3) | Potency (Tov-21-G) | Potency (Tov112D)

C=C1C(O)CC2C(C(=O)O)=COC(O[C@@H]3O[C@H](COC(=O)c4ccc(O)cc4)[C@@H](O)[C@H](O)[C@H]3O)C12 (stereo partly specified)
inactive: Potency (PA-1) | Potency (SKOV3) | Potency (Tov-21-G) | Potency (Tov112D)

CNC(=O)c1ccc2c(c1)CCO[C@H]2CCN1CCN(c2ccc(C(N)=O)cc2)CC1
inactive: Potency (PA-1) | Potency (SKOV3) | Potency (Tov-21-G) | Potency (Tov112D)

COC(=O)C1=CO[C@@H](O[C@@H]2O[C@H](CO)[C@@H](O)[C@H](O)[C@H]2O)[C@@H]2[C@@H](CO)[C@@H](O)C(O)[C@H]12 (stereo partly specified)
inactive: Potency (PA-1) | Potency (SKOV3) | Potency (Tov-21-G) | Potency (Tov112D)

COc1cc(/C=C/C(=O)O[C@@H]2C[C@](O)(C(=O)O)C[C@@H](O)[C@H]2O)ccc1O
inactive: Potency (PA-1) | Potency (SKOV3) | Potency (Tov-21-G) | Potency (Tov112D)

C/C(=C\CCC(C)C1CC(O)C2(C)C3CCC4C(C)(C)C(OC5OCC(O)C(O)C5O)CCC45CC35CC(O)C12C)C(=O)O (stereo unspecified)
inactive: Potency (PA-1) | Potency (SKOV3) | Potency (Tov-21-G) | Potency (Tov112D)

COc1cc(Nc2nc3ccccc3nc2NS(=O)(=O)c2cccc(NC(=O)c3ccc(C)c(OC)c3)c2)cc(OC)c1
inactive: Potency (PA-1) | Potency (SKOV3) | Potency (Tov-21-G) | Potency (Tov112D)

C[C@H]1CC(=O)C2=C(C1)C(O)C(O)[C@@]1(O)[C@H]2C(=O)c2cccc(O)c2[C@@H]1O (stereo partly specified)
inactive: Potency (PA-1) | Potency (SKOV3) | Potency (Tov-21-G) | Potency (Tov112D)

COC(=O)/C=C/c1ccc(O[C@@H]2O[C@H](CO)[C@@H](O)[C@H](O)[C@H]2O)cc1
inactive: Potency (PA-1) | Potency (SKOV3) | Potency (Tov-21-G) | Potency (Tov112D)
